Source: PubChem BioAssay
Only a selection was taken, and hits are over-represented in it overall.
Ba CapD inh – inhibitors of Bacillus anthracis CapD enzyme. purified CapD enzyme, fluorescence intensity read-out; active compounds read low. z-score (test concentration not listed). 140,000 tested, 0.23% active; in the data active = z-score mostly below about -2.9, no sharp cut-off; inactive = mostly above about -1.9
* = called active by the depositor.

`Cc1cc(C(F)(F)F)c2c(n1)sc1c(O)cc(=O)[nH]c12` gave Ba CapD inh 5.8.
`O=c1ccc2cc3c([nH]c4ccc(Br)cc43)oc-2c1O` gave Ba CapD inh -7.8*.
Screening CC(=O)Nc1ccc2nc(NC(=O)C(C)(C)C)sc2c1 returned Ba CapD inh -0.36.
For CCOC(=O)c1[nH]c(=O)[nH]c1CN(Cc1ccco1)Cc1[nH]c(=O)[nH]c1C(=O)OCC the results were Ba CapD inh 0.43.
For O=C1CSC(=S)N1/N=C/c1cccnc1 the results were Ba CapD inh -4*.
`Cc1ccc2c(c1)-c1sc(C(=O)Oc3ccc(F)cc3)cc1CS2` gave Ba CapD inh 0.33.
Screening COc1cccc(NC(=S)NNc2ccccc2)c1 returned Ba CapD inh -1.1.
Cc1cc2c(n1-c1ccc(C(=O)O)cc1)CCCC2 was read as Ba CapD inh -7.5*.
`Cc1ccc(/C=C2\CC/C(=C\c3ccc(C)o3)C2=O)o1` gave Ba CapD inh 1.2.
For Nn1cc(-c2ccccc2)nn1 the results were Ba CapD inh -0.24.
O=C(O)c1ccc(Nc2nccc(Nc3ccccc3C(=O)O)n2)cc1 was read as Ba CapD inh 13.
For O=c1oc(-c2cccs2)nc2ccccc12 the results were Ba CapD inh -0.025.
For Cc1cc(NS(=O)(=O)c2ccc(N=Cc3ccccc3O)cc2)no1 the results were Ba CapD inh 2.1.
For Cc1c(C(=O)/C=C/N(C)C)nnn1-c1ccccc1 the results were Ba CapD inh -5.5*.
`Cc1ccc2c(c1)NC(C)(C)c1sn(-c3ccc(C(C)C)cc3)c(=S)c1-2` gave Ba CapD inh -0.64.
O=C1c2ccccc2NC(c2ccc(Br)cc2)N1c1ccc2ccccc2c1 (stereo not drawn) was read as Ba CapD inh 4.4.
Cc1nc2ccc3nc(NC(=O)c4ccc(S(=O)(=O)N5CC(C)CC(C)C5)cc4)sc3c2s1 (stereo not drawn) was read as Ba CapD inh 0.02.
Screening COc1ccc(NC(C)=O)cc1C returned Ba CapD inh 6.2.
Screening N#CC1(C#N)[C@H](C(N)=O)[C@H]1c1ccccc1 returned Ba CapD inh 0.41.
`O=C(O)COc1ccccc1/C=C1/SC(=S)N(c2cccnc2)C1=O` gave Ba CapD inh -4*.
`COc1ccc(CN(Cc2ccc(OC)cc2)S(=O)(=O)c2c(C)noc2C)cc1` gave Ba CapD inh 0.41.
Screening CCOC(=O)c1sc2nc(C)nc(N3CCc4ccccc4C3)c2c1C returned Ba CapD inh 3.2.
Screening O=C(O)CCCC(=O)Nc1ccccc1Oc1ccccc1 returned Ba CapD inh -2*.
For COc1ccc(P(=O)(CC(=O)O)c2ccc(OC)cc2)cc1 the results were Ba CapD inh -0.08.
Screening CCCCCOC(=O)NNC(=O)/C=C/c1ccco1 returned Ba CapD inh -0.22.
`Cc1ccc(C)n1-c1ccccc1C1C=NNC1=O` (stereo not drawn) gave Ba CapD inh -4.1*.
Cc1ccc(-c2nn[nH]n2)cc1 was read as Ba CapD inh 0.3.
For COC(=O)c1ccc2c(c1)NC(=O)c1ccccc1S2 the results were Ba CapD inh -0.025.
For CCOC(=O)C1=C(C)NC2=C(C(=O)C(C(=O)OC)C(C)C2)C1c1ccccc1 (stereo not drawn) the results were Ba CapD inh -0.43.
O=c1c([N+](=O)[O-])c[nH]n(-c2ccccc2)c1=O was read as Ba CapD inh -1.1.
Screening CCCCn1c(/N=C/c2nc3ccccc3n2C)nc2ccccc21 returned Ba CapD inh 0.11.
For Cc1oc(-c2ccc(C(=O)NCc3ccco3)cc2)nc1COc1ccccc1 the results were Ba CapD inh 0.71.
For OCCSc1ncnc2sc3c(c12)CCC3 the results were Ba CapD inh 4.3.
N#C/C(=C\C=C\c1ccco1)c1nc(-c2ccccc2)cs1 was read as Ba CapD inh -4.3*.
`CC1CCCCN1C(=O)Cn1ncc2c1-c1ccccc1OC2` (stereo not drawn) gave Ba CapD inh -4*.
`Cc1c(Cl)c(C)c(C2=NON3N(C(=O)c4ccc(C(=O)c5ccccc5)cc4)c4ccccc4N23)c(C)c1Cl` gave Ba CapD inh -0.15.
N=C(N)SCCCc1nc2ccccc2[nH]1 was read as Ba CapD inh 0.05.
Screening CSC(=CC(=O)c1cccc2ccccc12)SC returned Ba CapD inh -1.
`COc1ccc(F)c(/C=N/NC(=O)c2csc(CS(=O)(=O)Cc3ccco3)n2)c1` gave Ba CapD inh 6.5.
CC(O)(CS(=O)(=O)Cc1ccc(Cl)cc1)c1ccccc1Cl (stereo not drawn) was read as Ba CapD inh -0.095.
For CC(=O)/C(N=Nc1c(F)cccc1F)=C(\C)O the results were Ba CapD inh -0.24.
`CNC(=O)c1cccc(NC(=O)C2=CSCCO2)c1` gave Ba CapD inh -0.22.
O=C(NN1C(=O)/C(=C\c2cccnc2)SC1=S)c1ccccc1 was read as Ba CapD inh -1.4.
CCC(=O)Nc1ncnc2sc3c(c12)CCCC3 was read as Ba CapD inh -0.07.
For CC(C)CCOc1ccc2c(c1)C(=O)c1cc(OCCC(C)C)ccc1-2 the results were Ba CapD inh -0.02.
COc1ccc(N2C(=O)C(N3C(=O)c4ccccc4C3=O)C2c2cc(OC)c(OC)c(OC)c2)cc1Cl (stereo not drawn) was read as Ba CapD inh 0.06.
Screening COc1ccc(-c2c(C)nn3c(NCCN4CCCC4)cc(C)nc23)cc1OC returned Ba CapD inh 0.01.
For Cc1ccc2c(c1)c(-c1ccccc1)c(-c1ccccc1)n2CC(O)CN1CCCCC1 (stereo not drawn) the results were Ba CapD inh 65.
CCCCN(CC)Cc1ccc(CNC(=O)Nc2ccccc2)o1 was read as Ba CapD inh -5.1*.
`O=C(c1cc2c(s1)-c1ccccc1SC2)N1CCCC1` gave Ba CapD inh 3.9.
N#Cc1cn(Cc2ccccc2)c2ccccc12 was read as Ba CapD inh -0.23.
Screening COc1ccccc1C(=O)ON1C(=O)CCC1=O returned Ba CapD inh -5.5*.
COc1ccccc1NC(=O)c1oc2ccc3c(c2c1C)C(=O)CC(C)(C)O3 was read as Ba CapD inh 6.5.
For CCc1ccc2c(c1)C1C=CCC1C(c1ccc(C(=O)O)cc1)N2 (stereo not drawn) the results were Ba CapD inh -1.1.
Screening CN1/C(=C\C=C2C(=O)c3ccccc3C2=O)Sc2ccccc21 returned Ba CapD inh -0.57.
For Cc1nn(-c2ccccc2)c(C)c1C(=O)NNC(=O)c1ccc(Cl)cc1 the results were Ba CapD inh 0.57.
COC(=O)c1sccc1NC(=O)CC(=O)Nc1ccsc1C(=O)OC was read as Ba CapD inh 0.15.
Screening O=C(NN1S(=O)(=O)c2ccccc2S1(=O)=O)c1nc[nH]c1C(=O)Nc1ccccc1 returned Ba CapD inh -0.78.
Screening Cc1ccc(OC(=O)OCSc2nn[nH]n2)cc1 returned Ba CapD inh -7.1*.
CN1C(=O)/C(=C\C(=O)c2cccs2)c2ccccc21 was read as Ba CapD inh -0.22.
